aSyn 5UTR act: Activators working through SNCA 5'UTR binding (MLPCN). alpha-synuclein 5'UTR reporter, activators screen. activity score, % (tested at 7.5 µM), hits read low. 7.1% of 300,000 active. AID 1814; in the data active = activity score below about -60%
* marks the source's active call; other numbers are inactive results. The list is a sample of the results.

SMILES	aSyn 5UTR act
Nc1ccc(C(=O)OCC(=O)N2CCOCC2)cc1[N+](=O)[O-]	-71*
Cc1cc(C)n(-c2ccc(C(=O)Nc3sccc3C(N)=O)cc2)n1	-139*
CCCC(=O)n1nc(-c2ccc(Cl)cc2)nc1SC	-84*
CCC(=O)N(CC)c1nc(-c2ccc(OC)cc2)cs1	-161*
COc1ccc(/C=C2\N=C(c3ccccc3Cl)NC2=O)cc1	-124*
CCOC(=O)CCS(=O)(=O)c1nc(-c2ccccc2)cc(C(F)(F)F)n1	-129*
O=C(Nc1ccc(F)cc1F)c1cc2nc3c(c(C(F)(F)F)n2n1)CCCC3	-79*
CSC1=C(C#N)C(c2ccc(Cl)cc2)C2=C(CC(C)(C)CC2=O)N1 (stereo not drawn)	71
CN(C)/C=C/C(=O)/C=C/c1ccc(Cl)cc1Cl	-150*
COc1ccc2nc(NC(=O)CSc3nc4ccccc4o3)sc2c1	-153*
Cc1csc(N/N=C/c2c(F)cccc2Cl)n1	-74*
N#C/C(=C\c1ccncc1)c1nc2ccccc2[nH]1	-77*
O=C(Nc1nc2c(s1)CCc1ccccc1-2)c1ccco1	-140*
CCC1CCCCN1CCCNC(=O)c1ccc2nc(N3CCC(C)CC3)sc2c1 (stereo not drawn)	-292*
Cc1ccc2cc(NC(=O)c3ccccc3C)ccc2n1	-195*
[O-][n+]1c2c(nc3c1-c1ccccc1C3O)CCCC2 (stereo not drawn)	-77*
O=C(c1cc(COc2cccc(C(F)(F)F)c2)on1)N1C[C@H]2CC[C@H]1C2	-117*
O=C(c1ccccc1Br)N1CCCC(c2nc(-c3cccs3)no2)C1 (stereo not drawn)	-63*
O=C(Nc1nnc(-c2ccc(Cl)cc2)o1)C1CCCCC1	-80*
COc1cccc(NC(=O)c2ccccc2Br)c1	-106*
Fc1ccc(F)c(C2=NNC(=Nc3ccccc3F)SC2)c1	-110*
CN(C)c1nc(F)c(F)c(S(=O)(=O)c2ccccc2)c1F	-94*
Cc1ccc(-n2nc(C)c(NC(=O)CCl)c2C)cc1C	-220*
CCC(=O)Nc1nc2ccc3sc(C)nc3c2s1	-86*
O=C(Nc1ccc(N2CCOCC2)c(Cl)c1)c1ccco1	-69*
SMILES	aSyn 5UTR act
Cc1cc(NC(=O)c2ccccc2Cl)no1	-68*
CCOc1ccc(NC(=O)C(C)Oc2ccccc2C(=O)Nc2ccc(C)c(Cl)c2)cc1 (stereo not drawn)	-126*
COCCCN(C(C)=O)c1nc(-c2ccc(OC)cc2)cs1	-105*
CCOC(=O)c1ccc(NC(=O)/C=C/c2cccs2)cc1	-251*
O=C(O)CCSc1nnc(-c2ccc3c(c2)OCO3)o1	67
Nc1ccccc1-c1nnc(SCc2ccccc2Cl)[nH]c1=O	-69*
CC(=O)Nc1ccc(/C(C)=N\NC(=O)c2ccc(-c3ccccc3)cc2)cc1	96
CCCC12CN3CCN(CC(C3)/C1=N\NC(=O)c1ccccc1N)C2	-76*
COc1nc(-c2ccccc2)nnc1-c1ccccc1	-124*
O=c1oc2cc(OCc3ccc(F)cc3F)ccc2cc1-c1ccccn1	-101*
Oc1sc(C=Nc2ccccc2)c2ccccc12	-254*
CN(C)c1cccc(C(=O)NC2CCCCCC2)c1	-118*
Cc1cc(NC(=O)CCC2CCCC2)no1	-65*
Cc1scc(C(=O)N/N=C/c2ccco2)c1C	-86*
CN(C(=O)c1ccc(NC(=O)c2ccco2)cc1)c1ccccc1	-76*
C=CCN(C(=O)C1CSC2(C)CCC(=O)N12)c1nc(-c2ccccc2)cs1 (stereo not drawn)	-68*
Cc1ccc(OCn2c(=O)sc3ccccc32)cc1	-158*
COc1ccc(C(=O)Nc2ccc(NC(=O)C3CC3)nc2)cc1	-87*
Brc1cc(Br)c2nc(-c3cccs3)ccc2c1	-157*
O=C(c1ccco1)N1CCN(c2ccc(F)cc2)CC1	-79*
Cc1ccc2[nH]c3c(=O)n(N)c(C)nc3c2c1	-70*
NNC(=O)COc1ccccc1[N+](=O)[O-]	-87*
CCCCOc1ncnc2c1[nH]c1ccc(OC)cc12	-214*
CCS(=O)(=O)c1nc(S(=O)(=O)c2ccc(C)cc2)c(N2CC(C)OC(C)C2)s1 (stereo not drawn)	-105*
CCCCC(=O)NC(c1ccccc1OC)c1ccc2cccnc2c1O (stereo not drawn)	101
SMILES	aSyn 5UTR act
O=S(=O)(Nc1cccc(-c2ccc(N3CCCCCC3)nn2)c1)c1ccccc1F	-128*
O=C(Nc1nc2cc3c(cc2s1)OCO3)C1CCCCC1	-140*
C/C(=N\NC(=O)Nc1ccccc1)c1ccccc1	-80*
COC(=O)c1nn(-c2ccc3c(c2)CCN3C(C)=O)cc1O	91
COc1ccc2cc(CN(CC3CCCO3)S(=O)(=O)c3ccc(C(C)=O)cc3)c(=O)[nH]c2c1 (stereo not drawn)	-78*
CCOC(=O)c1cnc(SCC(C)C)nc1N	-104*
CCn1cnc2cc(NC(=O)c3cccs3)ccc21	-109*
CC(=O)Nc1ccc(S(=O)(=O)c2ccc([N+](=O)[O-])cc2)cc1	-72*
COc1ccc(Br)cc1CN(C)C(C)C(=O)Nc1cc([N+](=O)[O-])ccc1OC (stereo not drawn)	51
O=C(Nc1ccc(F)cc1)c1c(Cl)nc2ccccn12	-111*
O=C(c1cc2cc(F)ccc2[nH]1)N1CCc2ccccc21	-177*
O=C(OCc1ccc(Cl)c(Cl)c1)c1ccc[nH]1	-82*
CCOC(=O)c1sc(Nc2nc3c(OC)cccc3s2)cc1C	-196*
COc1ccc(-c2nc(C#N)c(NCCc3ccccc3)o2)cc1OC	-142*
Cc1ccc(NC(=O)c2ccccc2)cc1OC(=O)c1ccccc1	-109*
CCn1c2ccccc2c2nc3cc(OC)c(OC)cc3nc21	-78*
Cc1ccc(NC(CC(=O)c2ccccc2)C(=O)O)cc1Cl (stereo not drawn)	-125*
O=c1oc2ccccc2n1CCCOc1ccccc1	-73*
Cc1ccc(CN2C3CCCC2CC(NC(=O)c2ccc(C)cc2)C3)cc1 (stereo not drawn)	-163*
CCOc1ccc(NC(=O)/C=C/c2ccccc2)c([N+](=O)[O-])c1	-147*
O=C(CSCc1ccc(F)cc1)Nc1ccc(F)cc1	-76*
COC(=O)c1ccc(C)c(NC(=O)CN(c2cc(OC)ccc2OC)S(C)(=O)=O)c1	-88*
Clc1ccccc1-c1nc(-c2ccccc2)n[nH]1	-214*
O=C(c1ccc(CS(=O)Cc2ccccc2Cl)o1)N1CCN(C2CCCCC2)CC1 (stereo not drawn)	-74*
CCOC(=O)c1c(NC(=O)c2cc(C)oc2C)sc(C(=O)Nc2ccc(Cl)cc2)c1C	-102*
SMILES	aSyn 5UTR act
Cc1ccsc1/C=N/Nc1ccc(F)cc1F	-176*
CCS(=O)(=O)c1ccc2oc(Nc3ccc(C(C)C)cc3)nc2c1	-95*
CCC(=O)NCCc1nc2cc(NC(=O)c3ccc(F)cc3)ccc2n1C	-122*
Nc1cccc(-c2cn3cc(C(F)(F)F)cc(Cl)c3n2)c1	-100*
O=C(Cn1cnc2ccccc2c1=O)Nc1ccc2c(c1)OCO2	-120*
CCn1cnc2sc(-c3ccccc3)cc2c1=O	-130*
O=C(Nc1ccc(Cl)cc1)c1ccc2c(c1)OCO2	-84*
Cc1[nH]c2ccccc2c1C(=O)CSc1nc2ccccc2c(=O)n1CCCN1CCOCC1	-67*
CCOc1ccc(NC(=S)NC(=O)/C=C/c2ccc(Br)cc2)c([N+](=O)[O-])c1	-79*
Cc1nc(NC(=O)c2ccc(Br)o2)ccc1Br	-151*
c1ccc(-c2noc(-c3ccc4c(c3)OCO4)n2)nc1	91
CCOC(=O)/C(C#N)=C/C=C1/C=CC=CN1C	-63*
COc1cc2c(cc1NC(=O)c1ccncc1)oc1ccccc12	-132*
COc1cc(/C=N/Nc2ccc3ccccc3c2)ccc1OC(=O)c1ccco1	-76*

Source: PubChem
